The text below walks through data of PubChem BioAssay (NCI).

The panel holds about 83,000 compounds, 20% with a hit somewhere; the sample as a whole holds those more often.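 Plates (96-well) were seeded with cells, treated with compound at one concentration, and incubated for 48 hours before percent growth was determined.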 Unmarked numbers belong to inactive results. The source made the active and inactive calls. How the source made its calls: active means growth percent below 10; inactive means the rest.

Some test systems named below: SK-MEL-2 melanoma; EKVX NSCLC; SN12C renal; UO-31 renal; ACHN renal; CAKI-1 renal; A498 renal; CCRF-CEM leukemia; MOLT-4 leukemia; SR leukemia; RPMI-8226 leukemia; OVCAR-8 ovarian; OVCAR-5 ovarian; OVCAR-4 ovarian; SK-OV-3 ovarian; IGROV1 ovarian; OVCAR-3 ovarian; HS 578T breast; NCI/ADR-RES ovarian.
Test in all cases: NCI-60 one-dose screen, 48 h (100 = growth as untreated, 0 = no growth, -100 = all killed)
What all share (conditions): 10 µM unless noted

As for `CCCCNC(=O)Oc1ccc(/C(=C(/C)Cc2ccc(OC)cc2)c2ccc(OCCN3CCCC3)cc2)cc1`, the growth with SK-MEL-2 melanoma is 85.2%; in the assay on EKVX NSCLC, 67.6%; in the assay on SN12C renal it was 72.6%; in the assay with UO-31 renal it was 53.5%; with ACHN renal, 91.9%; in the assay on CAKI-1 renal, 70.5%. Moreover, the growth in the assay with A498 renal is 59.6%; in the assay on CCRF-CEM leukemia it was 46%; in the assay on MOLT-4 leukemia it was 34.4%; in the assay on SR leukemia it was -54.1% (active); in the assay on RPMI-8226 leukemia, 1.62% (active); in the assay on OVCAR-8 ovarian it was 69.6%. Also, the growth in the assay on OVCAR-5 ovarian was 86%; in the assay with OVCAR-4 ovarian it was 68.9%; in the assay with SK-OV-3 ovarian, 89.1%; in the assay with IGROV1 ovarian, 85.5%; in the assay on OVCAR-3 ovarian, 56.1%; in the assay with HS 578T breast, 50.4%. In addition, in the assay on NCI/ADR-RES ovarian, the growth is 81.5%.

With `Cc1c(-c2ccc(O)cc2)n(Cc2ccc(OCCN3CCCCCC3)cc2)c2ccc(O)cc12`, the growth in the assay on SK-MEL-2 melanoma is 106%; with EKVX NSCLC, 75.2%; in the assay on SN12C renal it was 81%; with UO-31 renal, 52.6%; in the assay on ACHN renal, 91.9%; in the assay with CAKI-1 renal it was 50.6%. For the same compound, the growth was 53.7% in the assay on A498 renal; 57.5% with CCRF-CEM leukemia; 39.8% with MOLT-4 leukemia; 1.53% (active) with SR leukemia; 57.5% in the assay on RPMI-8226 leukemia; 84.7% with OVCAR-8 ovarian. Also, the growth was 78.1% in the assay on OVCAR-4 ovarian; 81.3% in the assay on SK-OV-3 ovarian; 85.7% with IGROV1 ovarian; 85.1% in the assay on OVCAR-3 ovarian; 68.4% in the assay on HS 578T breast; 85.7% with NCI/ADR-RES ovarian.

Regarding `COc1ccc(OC)c(/C=N/Nc2ncnc3c2c(C)nn3C)c1`, the growth in the assay with SK-MEL-2 melanoma was 105%; in the assay with EKVX NSCLC, 94.8%; in the assay on SN12C renal, 91.4%; in the assay on UO-31 renal, 82.9%; in the assay on ACHN renal, 105%; with CAKI-1 renal, 98.7%. Also, the growth with A498 renal is 64.4%; in the assay on CCRF-CEM leukemia it was 103%; in the assay with MOLT-4 leukemia, 93.9%; in the assay with SR leukemia it was 81.4%; in the assay with RPMI-8226 leukemia, 100%; with OVCAR-8 ovarian, 109%. Moreover, the growth was 93.2% in the assay with OVCAR-5 ovarian; 118% in the assay with OVCAR-4 ovarian; 102% with SK-OV-3 ovarian; 102% in the assay with IGROV1 ovarian; 107% with OVCAR-3 ovarian; 88% in the assay on HS 578T breast. Moreover, the growth with NCI/ADR-RES ovarian is 101%.

As for `COc1ccc(-c2cc(-c3cccnc3)nc3sc4c(=O)[nH]c(-c5ccc(Cl)cc5)nc4c23)cc1OC`, the growth in the assay with SK-MEL-2 melanoma was 95.7%; with EKVX NSCLC, 90%; in the assay on SN12C renal, 89.5%; in the assay with UO-31 renal, 78.1%; in the assay with ACHN renal, 93.4%; in the assay with CAKI-1 renal, 86.4%. Also, the growth in the assay on A498 renal is 91.2%; in the assay with CCRF-CEM leukemia, 80.3%; with SR leukemia, 87.5%; in the assay on RPMI-8226 leukemia, 88.8%; in the assay with OVCAR-8 ovarian, 92.2%; in the assay on OVCAR-5 ovarian it was 98.2%. Moreover, the growth in the assay on OVCAR-4 ovarian was 87.9%; in the assay with SK-OV-3 ovarian, 95.2%; with IGROV1 ovarian, 90.3%; with OVCAR-3 ovarian, 102%; in the assay on HS 578T breast, 92%; in the assay with NCI/ADR-RES ovarian it was 98%.

For `Cn1c(I)c(C#CCO[Si](C)(C)C(C)(C)C)c(=O)[nH]c1=O`, the growth is 69.2% with SK-MEL-2 melanoma; 105% with EKVX NSCLC; 114% in the assay with SN12C renal; 25.3% with UO-31 renal; 99.7% in the assay on ACHN renal; 103% with CAKI-1 renal. Further, the growth in the assay with A498 renal is 94.5%; in the assay with CCRF-CEM leukemia, 5.42% (active); with MOLT-4 leukemia it was -22.9% (active); with SR leukemia, -11.3% (active); in the assay with RPMI-8226 leukemia, 84.8%; in the assay with OVCAR-8 ovarian it was 94.8%. In addition, the growth with OVCAR-5 ovarian is 102%; with OVCAR-4 ovarian, 80%; in the assay on SK-OV-3 ovarian, 105%; in the assay on IGROV1 ovarian it was 81.4%; in the assay on OVCAR-3 ovarian, 75.4%; in the assay on NCI/ADR-RES ovarian it was 102%.

Consider `O=C(Nc1cccc(-c2ccc(N3CCOCC3)nn2)c1)Nc1cccc(C(F)(F)F)c1`, for which the growth in the assay with SK-MEL-2 melanoma was 70%; in the assay with EKVX NSCLC, 63.7%; in the assay with SN12C renal, 66.6%; with UO-31 renal it was 74.9%; in the assay with ACHN renal it was 65.7%; in the assay with CAKI-1 renal, 87.9%. Further, the growth in the assay on A498 renal was 80.3%; in the assay with CCRF-CEM leukemia, 26%; in the assay with MOLT-4 leukemia, 22.9%; in the assay on SR leukemia, 60.4%; in the assay on RPMI-8226 leukemia, 31.4%; with OVCAR-8 ovarian, 35.4%. For the same compound, the growth in the assay on OVCAR-5 ovarian is 125%; in the assay with OVCAR-4 ovarian it was 73.3%; in the assay on SK-OV-3 ovarian, 104%; with IGROV1 ovarian, 97.1%; in the assay with OVCAR-3 ovarian, 74.3%; in the assay on HS 578T breast it was 91.6%. Besides, in the assay with NCI/ADR-RES ovarian, the growth was 72.2%.

On to `O=C(Nc1ccccc1O)c1ccc(CNC(=O)c2sccc2Nc2ccnc(C(F)(F)F)c2)cc1`, for which the growth in the assay on SK-MEL-2 melanoma was 0.0247% (active); with EKVX NSCLC it was 59.2%; in the assay on SN12C renal, 57.8%; in the assay with UO-31 renal, 27.2%; in the assay on CAKI-1 renal, 35.2%; in the assay with A498 renal, 6.31% (active). The growth in the assay with CCRF-CEM leukemia was 10.8%; with MOLT-4 leukemia, 12.1%; in the assay with SR leukemia, 36.2%; in the assay with RPMI-8226 leukemia, 24.3%; in the assay on OVCAR-8 ovarian, 35.8%; with OVCAR-5 ovarian, 45.6%. For the same compound, the growth in the assay on OVCAR-4 ovarian is 48.3%; in the assay on SK-OV-3 ovarian it was 57.2%; in the assay with IGROV1 ovarian, 41%; in the assay with OVCAR-3 ovarian, 41.3%; in the assay on HS 578T breast, 14.6%; with NCI/ADR-RES ovarian, 24.1%.

Turning to `COC(=O)c1c(C)nc(C)c2c1C(=O)C(Br)=C(NCc1ccccc1)C2=O`, the growth was 27.2% in the assay on SK-MEL-2 melanoma; 17% in the assay with EKVX NSCLC; 8.24% (active) in the assay on SN12C renal; 46.1% in the assay on UO-31 renal; 36.9% in the assay with ACHN renal; 51.8% in the assay on CAKI-1 renal. For the same compound, the growth in the assay on A498 renal was 88.6%; in the assay with CCRF-CEM leukemia it was 25.5%; in the assay on MOLT-4 leukemia, 13.6%; with SR leukemia, 27%; in the assay with RPMI-8226 leukemia it was 41.1%; with OVCAR-8 ovarian, 4.6% (active). The growth in the assay with OVCAR-5 ovarian was 61.5%; in the assay with OVCAR-4 ovarian, -57.3% (active); in the assay with SK-OV-3 ovarian it was 109%; with IGROV1 ovarian, 18%; in the assay on OVCAR-3 ovarian, -12.7% (active); in the assay on NCI/ADR-RES ovarian, 3.37% (active).

Regarding `O=C(Nc1ccc(Oc2cccc(Cl)c2)c(Cl)c1)c1cnccn1`, the growth was 43.6% with SK-MEL-2 melanoma; 53.2% in the assay on EKVX NSCLC; 44.4% with SN12C renal; 37.3% with UO-31 renal; 40% with ACHN renal; 21.6% in the assay with CAKI-1 renal. In addition, the growth in the assay with A498 renal was 50.2%; with CCRF-CEM leukemia, 16.6%; with MOLT-4 leukemia, 26.2%; in the assay on SR leukemia it was 26.3%; in the assay with RPMI-8226 leukemia, 18.1%; in the assay on OVCAR-8 ovarian, 28%. Further, the growth in the assay on OVCAR-5 ovarian was 60.4%; with OVCAR-4 ovarian, 38.9%; in the assay with SK-OV-3 ovarian it was 83.3%; in the assay on IGROV1 ovarian, 27%; with OVCAR-3 ovarian, -7.23% (active); with HS 578T breast, 18.7%. The growth in the assay on NCI/ADR-RES ovarian was 14.8%.
